CYP2C9 activ – human CYP2C9 activators, primary screen, biochemical, luminescence; AID 1024, 2008; activation factor at 5 µM; 96,000 tested, 1.4% active; recombinant CYP2C9, luciferin-H conversion; hits give high values; factor 1 = untreated enzyme, 0 = blocked;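 active = activation factor of 2 or more for CYP2C9 at a 5 µM dose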;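 note: 0 = sulfaphenazole-blocked wells and 1 = vehicle-only wells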
CYP2C19 inh – blockers of cytochrome P450 2C19 activity – biochemical, luminescence, ADME assay, primary screen. CYP2C19 Supersomes, luciferin-H EGE luminescence, 30 min. inhibition, % at 5 µM. 96,000 tested, 21% active;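 active = CYP2C19 inhibition above a set limit at 5 µM in the primary screen, cut at about 50% in these data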;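 note: plate controls were negative control wells for no effect and 2.5 mM tranylcypromine positive control for full effect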
CYP2C19 act – human CYP2C19 activators, primary screen, biochemical, luminescence. Cytochrome P450 2C19 (Homo sapiens), P33261. recombinant CYP2C19, luciferin-H EGE luminescence; hits give high values; 0 = fully inhibited enzyme, 1 = untreated enzyme. activation factor at 5 µM. 96,000 tested, under 10 active. AID 1025, 2008;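 active = activation factor of at least 2 at 5 µM in the primary screen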;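 note: 0 = wells with 2.5 mM tranylcypromine and 1 = vehicle-only wells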
PLAP act – PLAP enzyme activators, biochemical, luminescence, HTS; purified PLAP enzyme, luminescent substrate read-out; hits give high values; activation fold at 20 µM; 96,000 tested, 1.2% active; in the data active = activation fold above about 2
Target sequence (P05187 whole entry, looked up): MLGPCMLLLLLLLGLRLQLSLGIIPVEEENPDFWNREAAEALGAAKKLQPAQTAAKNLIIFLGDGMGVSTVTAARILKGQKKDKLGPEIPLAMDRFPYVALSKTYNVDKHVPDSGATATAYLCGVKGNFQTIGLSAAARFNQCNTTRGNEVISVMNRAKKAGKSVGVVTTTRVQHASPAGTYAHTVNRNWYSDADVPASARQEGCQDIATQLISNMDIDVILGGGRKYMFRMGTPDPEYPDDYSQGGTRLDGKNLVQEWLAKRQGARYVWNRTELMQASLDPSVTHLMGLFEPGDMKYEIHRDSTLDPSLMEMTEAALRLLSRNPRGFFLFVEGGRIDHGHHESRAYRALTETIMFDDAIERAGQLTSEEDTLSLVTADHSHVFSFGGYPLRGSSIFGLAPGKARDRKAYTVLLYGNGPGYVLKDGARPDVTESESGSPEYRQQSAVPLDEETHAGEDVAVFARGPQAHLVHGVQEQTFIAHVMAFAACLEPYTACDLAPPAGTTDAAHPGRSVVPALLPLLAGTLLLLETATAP
CYP2C9 inhib – blockers of cytochrome P450 2C9 activity – biochemical, luminescence, ADME assay, primary screen. CYP2C9 Supersomes, luciferin-H conversion. AID 777, 2007. inhibition, % at 5 µM. 96,000 tested, 20% active. P11712;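 active = blocking of liver enzyme CYP2C9 beyond about 50% at 5 µM, limit read from the data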
* = called active by the depositor. An excerpt weighted towards active compounds, which were near 31% of everything screened.

SMILES	CYP2C9 activ	CYP2C19 inh	CYP2C19 act	PLAP act	CYP2C9 inhib
CSCCC(NC(=O)c1ccccc1)C(=O)OCC(=O)Nc1ccc(C)c(Cl)c1 (stereo not drawn)	0.2	40	0.6	1.4	82*
O=C(O)C1C2C=CC(C3CC23)C1C(=O)NCCc1ccccc1 (stereo not drawn)	0.9	42	0.6	0.9	10
O=S(=O)(c1ccc2nc(-c3ccco3)c(-c3ccco3)nc2c1)N1CCOCC1	0.1	3	1	1.3	91*
CCCSc1ncc(Cl)c(C(=O)Nc2ccc(S(=O)(=O)N3CC(C)OC(C)C3)cc2)n1 (stereo not drawn)	0.1	54*	0.5	1.8	86*
Fc1ccccc1COc1ccc(Br)cc1CNCc1ccncc1	0.2	99*	0	1.7	84*
Cc1ccc(NC(=O)C2CCN(S(C)(=O)=O)CC2)cc1C	0.9	17	0.8	0.9	10
O=c1[nH]c2c(s1)C(c1ccco1)C1C3CCC(C3)C1S2 (stereo not drawn)	0.6	83*	0.2	1.1	38
NCCCCCNC(=O)/C=N\O	1	-6	1.1	1	-2
CC(C)C1C(C#N)=C(N)SC(N)=C1C#N	1	68*	0.3	1	2
COc1cc(OC)c(C2CC(=O)N3CN(C)CSC3=C2C#N)cc1OC (stereo not drawn)	0.6	-2	1	1.5	38
CC(=O)C1=C(O)C(=O)N(c2nnn(C)n2)C1c1cccs1 (stereo not drawn)	1	-3	1	1.1	5
Cc1c(C(=O)O)[nH]c2c1C(=O)CC(c1ccccc1)C2 (stereo not drawn)	1.1	-16	1.2	1.3	-8
COC(=O)c1ccc(CSc2nnc(N)s2)cc1	0.7	74*	0.3	0.9	26
CN1/C(=C\C(=O)COC(=O)CN2C(=O)C3CC=CCC3C2=O)C(C)(C)c2ccccc21 (stereo not drawn)	0.8	19	0.8	1.5	17
FC(F)(F)c1cccc(NC(=S)NNC(=S)NCc2ccccc2)c1	0.2	12	0.9	1.2	75*
O=C(CCS(=O)(=O)c1ccc(Cl)cc1)Oc1ccc2c(c1)OCO2	0.7	24	0.8	1.1	35
CCOc1ccc(N(CC(=O)N/N=C/c2cc([N+](=O)[O-])ccc2Cl)S(C)(=O)=O)cc1	1	7	0.9	0.9	4
COc1ccccc1NS(=O)(=O)c1cc(C(=O)NCc2ccco2)ccc1C	0.7	61*	0.4	1.1	28
Cc1ccc(N(CC(=O)Nc2ccc(C)cn2)S(=O)(=O)c2c(C)nn(C)c2C)cc1	0.2	76*	0.2	1.4	84*
Cc1cccc(C)c1NC(=O)Cn1nc(-c2ccccc2)nc1-c1ccccc1	0.3	41	0.6	1.4	66*
O=C(Nc1nnc(-c2cccs2)o1)c1cccc(C(F)(F)F)c1	0.4	10	0.9	2.1*	59*
C=C(C)CSc1nc2ncccc2[nH]1	1.1	18	0.8	1.3	-13
Cc1ccc(S(=O)(=O)N2CCN(C(=O)c3c(C)nn(-c4ccccc4)c3Cl)CC2)cc1	0.5	17	0.8	1.1	50*
Cc1cccc(C)c1NC(=O)C(NC=O)c1ccccc1 (stereo not drawn)	0.9	16	0.8	1	10
CCCCn1nnnc1SCC(=O)Nc1ccc(N(C)C)cc1	0.8	53*	0.5	0.7	21
SMILES	CYP2C9 activ	CYP2C19 inh	CYP2C19 act	PLAP act	CYP2C9 inhib
CC1CCN(S(=O)(=O)c2ccc(NC(=O)Cn3nnc(-c4ccccc4)n3)cc2)CC1	0.2	43	0.6	1	76*
CCOC(=O)N1CCC(NC(=O)C2CCCN(S(C)(=O)=O)C2)CC1 (stereo not drawn)	1	-3	1	1	0
CCN1C(=O)c2cccc3c(S(=O)(=O)Nc4ccccc4)ccc1c23	0	60*	0.4	1.1	100*
CCOC(=O)c1nnn(-c2nonc2-n2cccc2)c1C	0.6	44	0.6	1.3	41
Cc1ccc(-c2noc(=O)n2CC(=O)Nc2ccc(S(=O)(=O)NC3CC3)cc2)cc1	0.1	45	0.6	1.1	93*
CC(Sc1nc(-c2ccccc2)cc(C(F)(F)F)n1)C(=O)NCCN1CCOCC1 (stereo not drawn)	1	12	0.9	1.5	3
O=C(O)CP(=O)(c1ccccc1)c1ccccc1	0.9	-5	1.1	1	14
CCOC(=O)c1ccc(-n2c(C)nc3ccccc3c2=O)cc1	1	30	0.7	1.3	-2
